# Cruzain inh Det: cruzain (T. cruzi) inhibition with detergent; hit rate 0.43% among 200,000; purified cruzain, Z-FR-AMC fluorescence, 0.01% Triton; P25779; Potency, µM, for inactives: max response, negative = inhibition, hits mostly inhibitors; AID 1478;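 note: plate controls were neutral wells for no effect and buffer without enzyme for full effect; nearly all actives have a fitted effect of over 40% in size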
# Target sequence (P25779 123-467 limits assumed): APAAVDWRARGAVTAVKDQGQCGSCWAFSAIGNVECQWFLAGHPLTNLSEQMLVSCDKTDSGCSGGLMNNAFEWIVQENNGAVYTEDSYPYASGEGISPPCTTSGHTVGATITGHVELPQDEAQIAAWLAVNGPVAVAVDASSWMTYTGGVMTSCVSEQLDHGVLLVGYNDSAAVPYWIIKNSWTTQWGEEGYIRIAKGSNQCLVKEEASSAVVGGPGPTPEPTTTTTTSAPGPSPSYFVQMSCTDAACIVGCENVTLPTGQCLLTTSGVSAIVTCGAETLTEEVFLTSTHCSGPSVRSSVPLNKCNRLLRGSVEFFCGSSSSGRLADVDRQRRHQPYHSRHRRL
#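 Cysteine protease activity tested under reducing, mildly acidic conditions (100 mM sodium acetate pH 5.5, 5 mM DTT) plus 0.01% Triton X-100. Cruzain 1.5 nM; substrate Z-FR-AMC 2 uM; 15 min compound preincubation at room temperature.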
# Cruzain noTriton: blocks cruzain activity in detergent-free assay; P25779; purified cruzain, Z-FR-AMC fluorescence, no detergent; Potency, µM, without a hit: max response, negative = inhibition, hits mostly inhibitors; hit rate 2.3% among 200,000;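 note: plate controls were enzyme without inhibitor for no effect and buffer without enzyme for full effect; nearly all actives have a fitted effect of over 40% in size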
#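 Purified cruzain at 1.5 nM, pre-incubated 15 min with compound at room temperature in 100 mM sodium acetate pH 5.5, 5 mM DTT, 0.00005% Triton X-100. Reaction started with 2 uM Z-FR-AMC; AMC fluorescence increase over 60 s gives rate.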
# * hit, by the source's call; ? = inconclusive. Rows were chosen to be rich in hits. Some 2.4% of all compounds tested hit in one or more screens of this group. Calls come from the whole dose curve; as a rule, active = well fitted curve in the direction sought with a large enough effect; inconclusive = small, poorly fitted or top-dose-only effect, or another doubt; inactive = no such curve, though single readings can be large; an effect the other way counts as inactive or inconclusive. Potency is the fitted concentration of half-maximal effect.
SMILES,Cruzain inh Det,Cruzain noTriton
COc1ccc(Br)c(/C=N/NC(=O)COc2ccc(-c3ccccc3)cc2)c1,-1.7%,20µM*
Cc1nc(SCc2nc3ccccc3[nH]2)c2oc3ccccc3c2n1,?,15.8µM*
CC(C)Oc1ccc(CNC(=O)c2ccc(NC(=O)N3CCSc4ncccc43)cc2)cc1,-11.0%,0.8%
CN(C)c1ncc2nc(-c3ccc(F)cc3)c(=O)n(-c3ccccc3)c2n1,2.2%,11.5%
CCNC(=O)c1ccc(NS(=O)(=O)c2ccccc2)cc1,3.7%,-5.8%
Cc1cc(C)cc([N+](=O)[O-])c1,-1.2%,-3.3%
NC(=O)c1ccccc1NC(=O)CN1c2ccccc2S(=O)(=O)c2ccccc21,-2.6%,-8.2%
COc1ccccc1/C=C(/CC(=O)NCc1ccccc1)c1nc2ccccc2s1,-4.3%,?
O=C(CSc1nc(-c2ccccc2)cs1)Nc1nccs1,5.0%,25.1µM*
COC(=O)c1cccc(Cn2c(Cl)c(/C=N/Nc3ccccc3C)sc2=O)c1,-8.6%,12.6µM*
CCOC(=O)C1=C(C)NC(=O)NC1c1cn(-c2ccccc2)nc1-c1ccc(OC(C)C)cc1 (stereo not drawn),-16.6%,20.3%
Cc1ccc(C(=O)c2sc(Nc3ccccc3)c(S(=O)(=O)c3ccccc3)c2N)c(C)c1,-1.9%,7.94µM*
Cc1ccc(/C=C/C(=O)Nc2nc3ccccc3[nH]2)cc1,2.9%,25.1µM*
COc1ccc(/C=N/NC(=O)c2ccco2)cc1Cn1nc(C)cc1C,-3.8%,-5.4%
CCCc1c(C)c2cccc(C)c2[nH]c1=O,2.6%,-11.4%
Cc1ccc(C(=O)c2sc3nsc(C)c3c2N)cc1,-4.0%,-5.0%
COc1ccccc1CNC(=O)C1CCC(CNS(=O)(=O)c2ccc3c(c2)CCCC(=O)N3)CC1 (stereo not drawn),-1.4%,-0.9%
COC(=O)C(c1ccc(OC)c(OC)c1)C1c2ccccc2C=C(C)N1C(=O)OC (stereo not drawn),-0.6%,21.1%
COc1cc2c(cc1NC(=O)COC(=O)[C@@H](NC(=O)c1ccccc1)C(C)C)oc1ccccc12,-8.6%,31.6µM*
CCC(CC)C1=NN2C(=N)/C(=C\c3cc(C)n(-c4cccc(C)c4)c3C)C(=O)N=C2S1,-8.2%,25.1µM*
COc1ccc(N(C)S(=O)(=O)c2cccc(C(=O)Nc3ccc(OC)nc3)c2)cc1,-2.1%,8.2%
O=[N+]([O-])c1cc(S(=O)(=O)N2CCCC2)ccc1NN=C1CCCCC1,0.6%,18.6%
COc1ccc2cc3cc(C(=O)NCc4ccc5c(c4)OCO5)oc3nc2c1,-9.2%,-17.1%
COc1ccc(-c2cn(-c3ccc(C)cc3)c(S(=O)(=O)CC(=O)Nc3ccc(F)cc3)n2)cc1,-10.9%,15.8µM*
CN(C)c1ncc2nc(-c3cc(F)cc(F)c3)c(=O)n(C)c2n1,12.5%,20µM*
SMILES,Cruzain inh Det,Cruzain noTriton
CN(C)CCCNc1c2c(nc3ccc(Cl)cc13)CCCC2,2.5%,3.8%
O=C(Nc1nnc(Cc2c[nH]c3ccccc23)s1)c1ccc(Cl)cc1Cl,-8.3%,25.1µM*
CCn1c2ccccc2c2nnc(SCCN3CCCCC3)nc21,-7.1%,-1.0%
O=C(COc1ccccc1)Nc1ccc([N+](=O)[O-])cc1,-0.1%,-6.0%
Cc1cc(=O)c2c(O)c3c(O)cc(O)c4c5c(O)cc(O)c6c(O)c7c(=O)cc(C)c8c1c2c(c34)c(c65)c78,-24.2%,?
Cc1cc(C)cc(N2Cc3ccccc3C2)c1,1.2%,12.6µM*
c1ccc2c(c1)ccc1cc3c(ccc4ccccc43)cc12,4.2%,-10.3%
CCOc1ccc2[nH]c(=O)c(CN(CCO)Cc3nnnn3CCc3ccccc3)cc2c1,-1.6%,6.4%
CCNC(=S)N/N=C1\C(=O)c2cccc3cccc1c23,2.3%,?
COc1cc2c(cc1NC(=O)COC(=O)[C@@H](NS(=O)(=O)c1ccccc1)C(C)C)oc1ccccc12,-1.7%,?
COc1ccccc1[C@H]1C(c2ccc(F)cc2)=NN(c2ccccc2)[C@@H]1CO,-1.4%,31.6µM*
Nc1cc(C(=O)O)ccc1Nc1ccccc1,-1.1%,-4.5%
Cc1cccc(C)c1NC(=O)CSc1nnc(-c2ccco2)c(-c2ccco2)n1,?,-18.2%
C[C@H](Br)C(=O)Nc1ccc(C(=O)O)c(O)c1,-2.0%,9.7%
Cc1cccc(C(=O)Nc2ccc3oc(-c4ccncc4)nc3c2)c1,25.1µM*,?
Clc1ccc2nc(-c3ccccc3)[nH]c2c1,-4.1%,4.2%
C/C(=C\C(=O)O)C12CC3CC(CC(C3)C1)C2,1.1%,-13.1%
c1ccc2oc(C3=NNC(=NC4CC4)SC3)cc2c1,-11.1%,15.8µM*
COC(=O)[C@H](COC(C)(C)C)NC(=O)O[C@@H]1C(=O)c2cc(OC)ccc2O[C@H]1c1cccc(OC)c1,-1.3%,-3.5%
N#CCCCSc1nnnn1-c1cc(C(F)(F)F)cc(C(F)(F)F)c1,8.6%,15.1%
N#CC1=C(N)n2c(s/c(=C\c3ccco3)c2=O)=C(C#N)C1c1ccco1 (stereo not drawn),-9.4%,-24.8%
CCOc1ccc(-c2nnc(SCC(=O)Nc3ccc(C)cc3C)o2)cc1,-3.6%,1.8%
CCCOc1ccc(-c2nn(-c3ccccc3)cc2/C=C2\SC(N)=NC2=O)cc1,0.2%,?
COc1cc2c(cc1NC(=S)NC(=O)/C=C/c1ccco1)oc1ccccc12,-4.6%,12.6µM*
O=C(C1CCN(S(=O)(=O)c2ccccc2)CC1)N1CCOCC1,2.7%,1.2%
SMILES,Cruzain inh Det,Cruzain noTriton
Cc1ccc(/C=C/C(=O)c2nc3ccccc3[nH]2)cc1,2.8%,-8.0%
Cc1nc2cnc(N(C)C)nc2n(CCc2ccccc2)c1=O,-2.9%,28.6%
O=C(C1COc2ccccc2O1)N1CCn2c(nc3ccccc32)C1 (stereo not drawn),-29.6%,12.6µM*
O=C1c2ccccc2C(=O)N1c1ccc(Cc2ccc(N3C(=O)c4ccccc4C3=O)cc2)cc1,-0.1%,4.5%
CCCCCCCCCCCCCCCC(O)C(N)CO (stereo not drawn),17.8µM*,?
Cc1cccc(-n2ncc3c(Nc4ccc(Oc5ccc(Cl)cc5)cc4)ncnc32)c1,3.0%,25.1µM*
COc1ccc(-c2nnc3n2N=C(c2ccccc2)CS3)cc1OC,-6.7%,26.4%
COc1ccc(C2C(C(=O)Nc3cccnc3)=C(C)Nc3nc(-c4ccccc4)nn32)cc1OC (stereo not drawn),-2.7%,8.4%
O=C(Nc1ccc(Cl)cc1)NC1CCCCC1,-1.4%,-2.2%
C[C@@H]1C[C@H](C)CN(S(=O)(=O)c2cc(Cl)c(Oc3ccc([N+](=O)[O-])cc3Cl)c(Cl)c2)C1,1.8%,-2.4%
CCCCNc1sc(S(=O)(=O)CCC)nc1S(=O)(=O)c1ccc(C)cc1,-7.4%,3.6%
CCOC(=O)c1sc(-c2ccc(Br)cc2)cc1N,-5.6%,-2.1%
O=C1CSC(c2cn(-c3ccccc3)nc2-c2cc3ccccc3oc2=O)N1Cc1ccccc1 (stereo not drawn),28.2µM*,?
CCn1c(=O)c2cc(C(=O)NCCc3ccc(OC)c(OC)c3)sc2c2ccccc21,0.7%,6.2%

# Screening data (PubChem)
